A selection: hits, their analogues and other compounds. The true share with any hit is near 21%.
Cycloheximide cs = Cycloheximide Counterscreen for Small Molecule Inhibitors of Shiga Toxin; cell reporter, cycloheximide protein synthesis inhibition counterscreen; AID 2314, 2010; max response, %; 12% of 300,000 active; in the data active means max response mostly above about 13%, no sharp cut-off; inactive means mostly below about 14%; further: read at 38.3 µM for the half of the compounds with a filed dose
Pf growth 96h = Primary qHTS for delayed death inhibitors of the malarial parasite plastid, 96 hour incubation; Potency, µM (titrated, usually from 28.7 µM), actives largely listed as inhibitors; 6.9% of 320,000 active; AID 504834, 2011; P. falciparum luciferase reporter growth, 96 h; active means well fitted inhibition curve with a large enough effect; inconclusive means small, poorly fitted or top-dose-only effect, or another doubt; inactive means no such curve, though single readings can be large or run the other way
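Erythrocytes infected with luciferase-expressing P. falciparum were dispensed at 2% hematocrit and 0.05% parasitemia (final), then incubated with compounds 96 hours at 37 C in 5% CO2. Luminescence after detection reagent addition reported growth.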
Pf growth 48h = Primary qHTS for delayed death inhibitors of the malarial parasite plastid, 48 hour incubation; 5.9% of 310,000 active; Potency, µM (top dose mostly 28.7 µM), usual class: inhibitors; P. falciparum luciferase growth in erythrocytes, 48 h; AID 504832, 2011; active means well fitted inhibition curve with a large enough effect; inconclusive means small, poorly fitted or top-dose-only effect, or another doubt; inactive means no such curve, though single readings can be large or run the other way
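Firefly luciferase activity from engineered P. falciparum reports growth; inhibitors lower the luminescent signal. Cultures contained 2% hematocrit erythrocytes at 0.1% final parasitemia.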
Shiga inhibitor = A qHTS for Small Molecule Inhibitors of Shiga Toxin | Vero cells, Shiga toxin protein synthesis inhibition reporter | inhibition, % at 38.7 µM | 9.2% of 290,000 active; in the data active means inhibition mostly above about 28%, no sharp cut-off; inactive means mostly below about 43%
SARS PLpro yeast = qHTS of Yeast-based Assay for SARS-CoV PLP; S. cerevisiae expressing SARS-CoV PLpro, growth rescue; Potency, µM (titrated, usually from 32.9 µM), usual class: activators; 0.19% of 330,000 active; AID 485353, 2010; further: nearly all actives have a fitted effect of over 55% in size
NS1 inh = qHTS Assay for Inhibitors of Influenza NS1 Protein Function; 0.4% of 270,000 active; Potency, µM (series often up to 46.1 µM); AID 2326, 2010; further: actives are rising curves; nearly all actives have a fitted effect of over 50% in size
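Growth recovery, yeast-based: influenza A NS1 expressed in S. cerevisiae causes slow growth, and suppressors are detected by OD600. The parent strain without NS1 is used as positive control.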
Each line names hits and unclear results; the compound was inactive in the other large screens. Unless noted, the call rests on the fitted dose curve.

CC1C(=O)C(C)C(c2cccc(Br)c2)NC1c1cccc(Br)c1 (stereo unspecified)	Pf growth 96h inconclusive
Cc1ccccc1NC(=S)N1CCN(Cc2ccccc2)CC1	Pf growth 96h 1.2µM
COc1ccc(C)cc1NC(=O)CNC(=O)[C@@H]1Cc2ccccc2CN1	none
O=S(=O)(c1cccs1)N1CCN(Cc2nc3ccccc3s2)CC1	Cycloheximide cs 38, Pf growth 96h inconclusive, Pf growth 48h inconclusive, Shiga inhibitor 49
Cc1ccc(C(=O)Nc2ccn(Cc3ccc(F)cc3)n2)o1	Cycloheximide cs 25, Shiga inhibitor 56
OC(COc1ccc(Cl)cc1)CN1C2=NCCCN2c2ccccc21 (stereo unspecified)	Pf growth 96h inconclusive, Pf growth 48h 5.22µM
COc1ccc(CCC(=O)Nc2cc(Cl)ccc2N2CCN(C)CC2)cc1	Pf growth 96h 4.65µM, Pf growth 48h 7.38µM
CCC(CC)c1nnc(NC(=O)CCc2ccccc2)s1	none
Cc1ccc(-c2nc3ccccc3o2)cc1NC(=O)c1ccc2c(c1)OCO2	Cycloheximide cs 50, Shiga inhibitor 126 (no result: Pf growth 96h)
O=C(Nc1ccc2c(c1)CCC2)Nc1ccccc1F	Cycloheximide cs 47, Shiga inhibitor 64
COc1cccc(NC(=O)CSc2ccc3nnc(-c4ccccn4)n3n2)c1	none
COc1cccc(C(=O)NCC(=O)OCc2ccc(F)cc2Cl)c1	none
CC1(C)COC(c2coc3ccccc3c2=O)OC1	Cycloheximide cs 45.8, Shiga inhibitor 87.3
Cc1ccc(-c2c[n+](Cc3cccc(Cl)c3)c3n2CCC3)cc1	Pf growth 96h inconclusive, Pf growth 48h inconclusive
CCOC(=O)CNC(=O)COc1coc(CN2CCN(Cc3ccccc3)CC2)cc1=O	Pf growth 96h inconclusive
CCOc1ccc(-n2nc3ccc(N)cc3n2)cc1	Cycloheximide cs 35.7, Shiga inhibitor 30.9
O=C(NCc1ccccc1)C1CCC(CNc2c(N3CCCCC3)c(=O)c2=O)CC1 (stereo unspecified)	Pf growth 96h 12µM
COc1ccc(NC(=O)CSc2nnc(Cc3cccn3C)n2-c2ccc(F)cc2)cc1	Pf growth 96h inconclusive, Pf growth 48h inconclusive
CCOCCCNC(=O)CSc1nc2nc(C)c(Cc3ccccc3)c(C)n2n1	Pf growth 96h 4.7µM (no result: NS1 inh)
CC(C)(C)C(=O)COC(=O)c1ccc(N)c([N+](=O)[O-])c1	Cycloheximide cs 43, Shiga inhibitor 83 (no result: NS1 inh)
O=C(N/N=C/c1cccnc1)c1cccc(Br)c1	Cycloheximide cs 17, Pf growth 96h 6.6µM, SARS PLpro yeast inconclusive
CCc1nnc(NC(=O)c2nc(S(=O)(=O)Cc3ccc(C)cc3)ncc2Cl)s1	Cycloheximide cs 57, Pf growth 96h inconclusive, Shiga inhibitor 78
O=C1/C(=C/c2ccccn2)SC(=S)N1c1cccc(O)c1	Cycloheximide cs 36.4, Shiga inhibitor 38.0
Clc1ccc(C[n+]2csc3ccccc32)cc1	Cycloheximide cs 19, Shiga inhibitor 43
Cc1cccc(C(=O)Nc2c(C(=O)N(C)C)cnn2-c2ccccc2)c1	none
CC(C)NC(=O)CCn1nc(-c2ccc(Cl)cc2)c2ccccc2c1=O	Pf growth 96h inconclusive, Pf growth 48h inconclusive
Cc1cc(-c2ccc(F)cc2)nc2cc(C(N)=O)nn12	Pf growth 96h inconclusive (no result: Pf growth 48h)
CNC(=S)NNC(=O)c1sccc1OCc1cccc(C(F)(F)F)c1	Pf growth 96h 13.1µM, Pf growth 48h inconclusive
CCOC(=O)CC(NS(=O)(=O)c1ccc2[nH]c3c(c2c1)CCCC3)c1ccccc1Cl (stereo unspecified)	none (no result: Pf growth 96h, Pf growth 48h, SARS PLpro yeast, NS1 inh)
Cc1ccccc1C(=O)N1CCC(C(=O)Nc2ccc(C)c(S(=O)(=O)N3CCCCC3)c2)CC1	Pf growth 96h inconclusive, Pf growth 48h 13µM (no result: Cycloheximide cs, Shiga inhibitor, NS1 inh)
COc1cc(NC(=O)c2ccccc2[N+](=O)[O-])ccc1NC(=O)C(C)C	Pf growth 96h 9.3µM
COC(=O)c1c(NC(=S)Nc2ccc(C(=O)N3CCOCC3)cc2)sc2c1CCC2	none (no result: NS1 inh)
S=c1[nH]nc(-c2ccc3ncccc3c2)n1-c1ccc2c(c1)OCCO2	Pf growth 96h inconclusive (no result: NS1 inh)
Cc1ccc(C(=O)CSC2=C(C#N)C(c3ccco3)C3=C(CC(C)(C)CC3=O)N2)cc1 (stereo unspecified)	none (no result: Pf growth 48h)
COc1ccc(/C=N/Nc2nnc(Cc3ccccc3)c(=O)[nH]2)cc1	none
CCn1ncc([N+](=O)[O-])c1C(=O)N1CCc2ccccc2C1	none
COc1ccc(Nc2oc(COc3ccc(Cl)cc3)nc2C#N)cc1	Pf growth 48h inconclusive
CCOC(=O)C1C(=O)C=C(c2ccc(C)cc2)CC1c1cccc([N+](=O)[O-])c1 (stereo unspecified)	Pf growth 96h 6.6µM, Pf growth 48h inconclusive, NS1 inh inconclusive
CC1CC(N(C(=O)c2ccc(Cl)cc2)c2ccccc2)c2ccccc2N1C(=O)c1ccco1 (stereo unspecified)	Pf growth 96h 9.3µM (no result: Pf growth 48h)
COc1ccc(OCC(=O)Nc2ccc(C)cc2)cc1	Cycloheximide cs 26, Shiga inhibitor 60
Cc1ccc(S(=O)(=O)N2CCCCC2)cc1NC(=O)CSc1nnc(C2CC2)n1C	none (no result: Cycloheximide cs, Pf growth 96h, Pf growth 48h, Shiga inhibitor, NS1 inh)
CCOCCCNC(=O)C1CCN(c2cc(C)nc3c(-c4ccc(OC)c(OC)c4)c(C)nn23)CC1	Pf growth 48h 4.1µM
O=C(Nc1ccc(-c2nc3cccnc3s2)cc1)c1ccc(Br)o1	Cycloheximide cs 47, Pf growth 96h inconclusive, Pf growth 48h inconclusive, Shiga inhibitor 53
Cc1ccc(-n2c(CNCc3ccc(F)cc3)nc3ccccc3c2=O)cc1	Cycloheximide cs 15.4, Pf growth 96h inconclusive, Pf growth 48h inconclusive
O=C(OCc1cnc(Cl)s1)c1cccc(Cl)c1Cl	Cycloheximide cs 14
O=C(NCCCN1CCCC1=O)c1cccc(S(=O)(=O)Nc2ccccc2Cl)c1	Pf growth 96h inconclusive (no result: Cycloheximide cs, Shiga inhibitor, NS1 inh)
C/C(=N\NC(=S)Nc1ccccc1)C1Cc2ccccc2C(=O)O1 (stereo unspecified)	Cycloheximide cs 51, Pf growth 96h inconclusive, Pf growth 48h 10µM, Shiga inhibitor 82
Cc1ccc(S(=O)(=O)N2CCOCC2)cc1NC(=O)CSc1nnnn1C1CCCC1	none (no result: Cycloheximide cs, Shiga inhibitor, NS1 inh)
O=C(NCc1ccccc1)c1ccc(CS(=O)(=O)c2ccc(Br)cc2)o1	Pf growth 96h inconclusive
COc1ccc(N(S(=O)(=O)c2ccccc2)S(=O)(=O)c2ccccc2)c(N)c1	Pf growth 48h inconclusive (no result: Cycloheximide cs, Shiga inhibitor, NS1 inh)
C[C@@H](C(=O)CC(=O)OC(C)(C)C)[C@@H](O)c1c(F)cccc1Cl	none
COc1cc(C(=O)Nc2ccc(S(=O)(=O)N(C)c3ccccc3)cc2)cc(OC)c1OC	NS1 inh inconclusive

Bioassay records (PubChem)
